# Columns and labels:
# Experiment in all cases: DAPPL (digital affinity profiling via proximity ligation, sequencing); 10 mM Tris-HCl pH 7.5, 50 mM NaCl, 1 mM DTT, 4% glycerol, room temperature, 30 min; GST-TFs on glutathione beads, 16-mer random dsDNA library, 0.1% formaldehyde crosslink after washing; high values mean tight binding
# [1] = biological target: T1, FLI1 (Homo sapiens, UniProt Q01543 1-452); conditions: protein: recombinant; tags: N-terminal GST; dsDNA, one strand shown
# T1 sequence: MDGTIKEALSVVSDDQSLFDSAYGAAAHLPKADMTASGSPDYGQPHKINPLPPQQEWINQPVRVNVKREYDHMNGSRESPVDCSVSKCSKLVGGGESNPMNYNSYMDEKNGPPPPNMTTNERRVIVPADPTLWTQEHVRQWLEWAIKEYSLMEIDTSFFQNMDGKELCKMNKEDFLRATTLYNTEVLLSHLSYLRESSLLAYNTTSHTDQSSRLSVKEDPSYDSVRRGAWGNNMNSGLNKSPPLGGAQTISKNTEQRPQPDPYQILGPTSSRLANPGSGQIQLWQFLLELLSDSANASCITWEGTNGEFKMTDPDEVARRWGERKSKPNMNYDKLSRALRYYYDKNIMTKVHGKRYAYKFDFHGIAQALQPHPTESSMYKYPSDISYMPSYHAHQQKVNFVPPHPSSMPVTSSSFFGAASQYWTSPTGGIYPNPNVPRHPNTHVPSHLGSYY
# Method in brief: (§1)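 A tag-only sample was pooled with DNA-barcoded human transcription factors that had been expressed in yeast as GST fusions and captured on glutathione beads. The pools were incubated for 30 min at room temperature with 200 nmole of a random double-stranded 16-mer DNA library in Tris/NaCl/DTT/glycerol buffer, then washed, crosslinked with 0.1% formaldehyde, proximity-ligated (BsaI/T4 ligase, 1 h, 37 °C), PCR-amplified and sequenced on an Illumina NextSeq500. Binding signal is each hexamer's read frequency for a factor divided by its frequency for the tag-only sample.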
# [2] = biological target: T2, ELK1 (Homo sapiens, UniProt P19419 1-428); conditions: protein: recombinant; tags: N-terminal GST; dsDNA, one strand shown
# T2 sequence: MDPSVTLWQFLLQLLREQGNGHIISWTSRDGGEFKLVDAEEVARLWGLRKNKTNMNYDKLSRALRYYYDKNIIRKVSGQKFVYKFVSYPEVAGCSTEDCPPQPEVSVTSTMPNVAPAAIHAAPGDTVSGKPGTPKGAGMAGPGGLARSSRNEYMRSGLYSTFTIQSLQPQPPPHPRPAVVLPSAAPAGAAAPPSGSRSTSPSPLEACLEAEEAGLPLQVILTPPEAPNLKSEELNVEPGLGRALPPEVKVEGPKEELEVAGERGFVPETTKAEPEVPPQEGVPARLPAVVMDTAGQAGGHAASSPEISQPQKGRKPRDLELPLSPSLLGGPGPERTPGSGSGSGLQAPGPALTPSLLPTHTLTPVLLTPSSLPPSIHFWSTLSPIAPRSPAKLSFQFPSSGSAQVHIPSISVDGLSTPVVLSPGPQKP
# Method in brief: as §1
# [3] = biological target: T3, GABPA (Homo sapiens, UniProt Q06546 1-454); conditions: protein: recombinant; tags: N-terminal GST; dsDNA, one strand shown
# T3 sequence: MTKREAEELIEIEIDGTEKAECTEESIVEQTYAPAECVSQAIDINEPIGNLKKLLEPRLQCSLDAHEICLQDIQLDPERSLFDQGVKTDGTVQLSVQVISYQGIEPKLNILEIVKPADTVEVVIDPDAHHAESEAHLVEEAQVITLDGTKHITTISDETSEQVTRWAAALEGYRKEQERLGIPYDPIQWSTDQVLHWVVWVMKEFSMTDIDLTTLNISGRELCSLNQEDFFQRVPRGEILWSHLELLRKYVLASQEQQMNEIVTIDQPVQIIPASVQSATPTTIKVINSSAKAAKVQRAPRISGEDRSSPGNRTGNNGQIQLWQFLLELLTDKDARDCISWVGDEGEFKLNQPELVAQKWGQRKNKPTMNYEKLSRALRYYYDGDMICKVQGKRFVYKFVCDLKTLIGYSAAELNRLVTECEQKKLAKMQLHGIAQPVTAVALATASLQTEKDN
# Method in brief: as §1
# [4] = biological target: T4, ERG (Homo sapiens, UniProt P11308 1-479); conditions: protein: recombinant; tags: N-terminal GST; dsDNA, one strand shown
# T4 sequence: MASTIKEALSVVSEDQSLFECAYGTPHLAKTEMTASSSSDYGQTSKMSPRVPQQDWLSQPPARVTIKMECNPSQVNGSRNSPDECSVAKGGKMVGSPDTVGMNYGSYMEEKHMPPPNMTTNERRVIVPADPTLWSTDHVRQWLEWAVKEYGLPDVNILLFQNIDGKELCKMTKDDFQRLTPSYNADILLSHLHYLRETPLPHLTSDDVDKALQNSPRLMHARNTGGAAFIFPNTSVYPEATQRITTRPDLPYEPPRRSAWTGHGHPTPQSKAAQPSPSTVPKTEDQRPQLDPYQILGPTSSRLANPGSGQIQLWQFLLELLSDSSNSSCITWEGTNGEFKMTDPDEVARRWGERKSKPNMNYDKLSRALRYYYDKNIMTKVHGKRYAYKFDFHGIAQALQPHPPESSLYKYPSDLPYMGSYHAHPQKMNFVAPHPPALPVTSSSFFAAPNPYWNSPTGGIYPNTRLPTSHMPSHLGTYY
# Method in brief: as §1
# [5] = biological target: ELF1 (Homo sapiens, UniProt P32519 1-619); conditions: protein: recombinant; tags: N-terminal GST; dsDNA, one strand shown
# Method in brief: as §1
# [6] = biological target: T5, EHF (Homo sapiens, UniProt Q9NZC4 1-300); conditions: protein: recombinant; tags: N-terminal GST; dsDNA, one strand shown
# T5 sequence: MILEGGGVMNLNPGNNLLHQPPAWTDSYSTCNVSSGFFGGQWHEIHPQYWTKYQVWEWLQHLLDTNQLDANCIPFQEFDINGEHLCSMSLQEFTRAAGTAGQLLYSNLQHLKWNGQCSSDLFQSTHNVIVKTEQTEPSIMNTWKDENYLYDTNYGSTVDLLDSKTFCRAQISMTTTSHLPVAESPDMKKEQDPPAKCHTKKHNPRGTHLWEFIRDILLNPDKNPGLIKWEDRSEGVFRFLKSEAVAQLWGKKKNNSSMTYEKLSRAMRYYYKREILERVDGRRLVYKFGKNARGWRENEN
# Method in brief: as §1
# [7] = biological target: SPI1 (Homo sapiens, UniProt P17947 1-270); conditions: protein: recombinant; tags: N-terminal GST; dsDNA, one strand shown
# Method in brief: as §1
# [8] = biological target: SPIB (Homo sapiens, UniProt Q01892 1-262); conditions: protein: recombinant; tags: N-terminal GST; dsDNA, one strand shown
# Method in brief: as §1
# [9] = biological target: T6, ELK3 (Homo sapiens, UniProt P41970 1-407); conditions: protein: recombinant; tags: N-terminal GST; dsDNA, one strand shown
# T6 sequence: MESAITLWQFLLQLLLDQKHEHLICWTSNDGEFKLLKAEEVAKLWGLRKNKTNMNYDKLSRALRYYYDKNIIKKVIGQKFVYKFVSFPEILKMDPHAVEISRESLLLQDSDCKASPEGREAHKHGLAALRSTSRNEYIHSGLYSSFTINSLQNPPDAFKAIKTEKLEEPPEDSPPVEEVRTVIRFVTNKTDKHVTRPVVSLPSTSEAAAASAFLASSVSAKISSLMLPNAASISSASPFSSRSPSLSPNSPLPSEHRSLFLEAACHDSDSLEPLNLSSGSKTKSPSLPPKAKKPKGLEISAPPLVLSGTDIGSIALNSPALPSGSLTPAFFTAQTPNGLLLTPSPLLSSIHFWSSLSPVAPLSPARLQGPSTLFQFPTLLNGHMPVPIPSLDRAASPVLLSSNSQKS
# Method in brief: as §1
# [10] = biological target: T7, FEV (Homo sapiens, UniProt Q99581 1-238); conditions: protein: recombinant; tags: N-terminal GST; dsDNA, one strand shown
# T7 sequence: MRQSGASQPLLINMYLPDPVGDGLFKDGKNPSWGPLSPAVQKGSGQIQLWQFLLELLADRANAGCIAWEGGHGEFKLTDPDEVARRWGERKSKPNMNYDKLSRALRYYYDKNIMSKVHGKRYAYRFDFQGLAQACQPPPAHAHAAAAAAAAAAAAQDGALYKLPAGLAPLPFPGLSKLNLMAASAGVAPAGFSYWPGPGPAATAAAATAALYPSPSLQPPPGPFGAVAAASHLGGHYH
# Method in brief: as §1
# [11] = biological target: ETV5 (Homo sapiens, UniProt P41161 1-510); conditions: protein: recombinant; tags: N-terminal GST; dsDNA, one strand shown
# Method in brief: as §1
# [12] = biological target: HSF1 (Homo sapiens, UniProt Q00613 1-529); conditions: protein: recombinant; tags: N-terminal GST; chain copies: 3; dsDNA, one strand shown
# Method in brief: as §1
# [13] = biological target: ELF4 (Homo sapiens, UniProt Q99607 1-663); conditions: protein: recombinant; tags: N-terminal GST; dsDNA, one strand shown
# Method in brief: as §1
# [14] = biological target: T8, ELK4 (Homo sapiens, UniProt P28324-2 1-405); conditions: protein: recombinant; tags: N-terminal GST; dsDNA, one strand shown
# T8 sequence: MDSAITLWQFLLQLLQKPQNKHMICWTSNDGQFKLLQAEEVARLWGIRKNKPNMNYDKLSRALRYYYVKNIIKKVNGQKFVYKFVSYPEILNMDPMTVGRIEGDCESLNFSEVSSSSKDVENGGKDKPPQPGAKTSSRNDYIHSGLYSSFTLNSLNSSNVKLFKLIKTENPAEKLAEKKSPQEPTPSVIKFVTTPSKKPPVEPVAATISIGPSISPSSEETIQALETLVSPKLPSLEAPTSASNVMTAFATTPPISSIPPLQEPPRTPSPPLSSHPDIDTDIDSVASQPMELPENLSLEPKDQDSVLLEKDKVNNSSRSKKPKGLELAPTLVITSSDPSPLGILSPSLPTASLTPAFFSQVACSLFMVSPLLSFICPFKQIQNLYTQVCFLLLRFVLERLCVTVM
# Method in brief: as §1
# [15] = biological target: T9, ETV2 (Homo sapiens, UniProt O00321 1-342); conditions: protein: recombinant; tags: N-terminal GST; dsDNA, one strand shown
# T9 sequence: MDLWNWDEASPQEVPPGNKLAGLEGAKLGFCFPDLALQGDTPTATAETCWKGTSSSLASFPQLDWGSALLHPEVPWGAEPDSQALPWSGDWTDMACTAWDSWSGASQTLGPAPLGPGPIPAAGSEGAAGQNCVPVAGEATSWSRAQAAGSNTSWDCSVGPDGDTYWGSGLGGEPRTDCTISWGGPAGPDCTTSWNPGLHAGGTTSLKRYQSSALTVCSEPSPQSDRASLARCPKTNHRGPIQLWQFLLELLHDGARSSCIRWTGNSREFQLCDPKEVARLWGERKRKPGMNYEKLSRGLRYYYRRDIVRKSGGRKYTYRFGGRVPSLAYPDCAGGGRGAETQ
# Method in brief: as §1
# [16] = biological target: T10, ELF3 (Homo sapiens, UniProt P78545 1-371); conditions: protein: recombinant; tags: N-terminal GST; dsDNA, one strand shown
# T10 sequence: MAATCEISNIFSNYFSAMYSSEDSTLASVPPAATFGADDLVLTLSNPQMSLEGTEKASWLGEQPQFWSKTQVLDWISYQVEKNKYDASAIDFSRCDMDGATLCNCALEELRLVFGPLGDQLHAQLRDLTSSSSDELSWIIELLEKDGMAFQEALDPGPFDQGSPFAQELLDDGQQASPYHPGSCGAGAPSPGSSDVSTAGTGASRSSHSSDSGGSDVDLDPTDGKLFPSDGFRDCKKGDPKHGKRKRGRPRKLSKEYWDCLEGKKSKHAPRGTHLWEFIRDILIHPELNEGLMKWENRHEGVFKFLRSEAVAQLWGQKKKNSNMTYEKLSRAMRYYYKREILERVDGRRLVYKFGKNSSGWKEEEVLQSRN
# Method in brief: as §1
# [17] = biological target: CRX (Homo sapiens, UniProt O43186 1-299); conditions: protein: recombinant; tags: N-terminal GST; dsDNA, one strand shown
# Method in brief: as §1
# [18] = biological target: ETV1 (Homo sapiens, UniProt P50549 1-477); conditions: protein: recombinant; tags: N-terminal GST; dsDNA, one strand shown
# Method in brief: as §1
# HSF1, sequence (Q00613 whole entry): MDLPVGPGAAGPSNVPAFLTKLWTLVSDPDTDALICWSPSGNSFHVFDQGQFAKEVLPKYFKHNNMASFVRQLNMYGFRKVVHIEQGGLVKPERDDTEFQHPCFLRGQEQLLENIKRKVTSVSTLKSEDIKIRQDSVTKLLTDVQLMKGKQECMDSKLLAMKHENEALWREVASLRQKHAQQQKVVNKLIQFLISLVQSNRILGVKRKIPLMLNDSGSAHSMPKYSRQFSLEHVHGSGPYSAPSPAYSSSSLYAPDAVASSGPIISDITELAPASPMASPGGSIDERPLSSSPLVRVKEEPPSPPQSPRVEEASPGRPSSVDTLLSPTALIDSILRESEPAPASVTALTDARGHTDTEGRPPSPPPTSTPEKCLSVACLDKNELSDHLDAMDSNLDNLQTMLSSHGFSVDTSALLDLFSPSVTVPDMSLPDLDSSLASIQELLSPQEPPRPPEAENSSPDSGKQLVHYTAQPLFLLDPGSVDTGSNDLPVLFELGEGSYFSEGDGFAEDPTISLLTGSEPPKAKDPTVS
# CRX, sequence (O43186 whole entry): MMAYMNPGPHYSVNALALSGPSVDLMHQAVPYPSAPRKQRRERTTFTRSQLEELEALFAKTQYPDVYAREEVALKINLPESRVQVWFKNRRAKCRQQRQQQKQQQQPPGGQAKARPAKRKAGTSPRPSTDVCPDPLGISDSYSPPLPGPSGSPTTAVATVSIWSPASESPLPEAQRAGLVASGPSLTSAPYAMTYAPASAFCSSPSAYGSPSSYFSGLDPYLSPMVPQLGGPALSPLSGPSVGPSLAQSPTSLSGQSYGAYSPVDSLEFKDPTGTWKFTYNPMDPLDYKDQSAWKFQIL
# ETV5, sequence (P41161 whole entry): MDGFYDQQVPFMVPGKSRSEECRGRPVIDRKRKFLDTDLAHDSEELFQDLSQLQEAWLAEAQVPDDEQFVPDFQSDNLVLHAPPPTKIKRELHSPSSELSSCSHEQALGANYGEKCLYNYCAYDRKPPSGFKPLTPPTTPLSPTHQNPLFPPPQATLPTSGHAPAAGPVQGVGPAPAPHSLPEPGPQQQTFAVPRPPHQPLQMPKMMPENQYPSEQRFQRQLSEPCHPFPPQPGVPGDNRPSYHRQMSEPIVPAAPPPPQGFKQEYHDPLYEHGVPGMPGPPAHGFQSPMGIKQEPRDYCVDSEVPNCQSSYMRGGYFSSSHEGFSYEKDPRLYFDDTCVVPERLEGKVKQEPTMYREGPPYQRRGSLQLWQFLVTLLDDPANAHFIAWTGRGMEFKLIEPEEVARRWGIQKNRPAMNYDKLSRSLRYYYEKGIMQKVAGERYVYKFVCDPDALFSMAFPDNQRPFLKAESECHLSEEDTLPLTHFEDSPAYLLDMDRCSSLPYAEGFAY
# ELF1, sequence (P32519 whole entry): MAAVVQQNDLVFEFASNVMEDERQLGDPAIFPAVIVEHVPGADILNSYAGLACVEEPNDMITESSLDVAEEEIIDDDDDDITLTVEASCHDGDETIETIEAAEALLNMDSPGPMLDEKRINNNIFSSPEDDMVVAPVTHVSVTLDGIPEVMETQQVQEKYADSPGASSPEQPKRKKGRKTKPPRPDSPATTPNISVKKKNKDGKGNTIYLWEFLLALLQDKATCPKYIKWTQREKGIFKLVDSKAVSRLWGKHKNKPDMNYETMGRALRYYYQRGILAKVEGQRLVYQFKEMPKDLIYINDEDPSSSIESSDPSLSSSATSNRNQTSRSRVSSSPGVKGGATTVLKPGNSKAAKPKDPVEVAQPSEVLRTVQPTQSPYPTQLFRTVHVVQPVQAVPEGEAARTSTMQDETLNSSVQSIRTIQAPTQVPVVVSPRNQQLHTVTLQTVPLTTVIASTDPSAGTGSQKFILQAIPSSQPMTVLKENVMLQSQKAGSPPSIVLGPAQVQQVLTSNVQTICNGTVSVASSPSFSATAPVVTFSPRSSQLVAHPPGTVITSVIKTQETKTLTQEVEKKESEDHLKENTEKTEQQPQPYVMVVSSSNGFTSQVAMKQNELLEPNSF
# ELF4, sequence (Q99607 whole entry): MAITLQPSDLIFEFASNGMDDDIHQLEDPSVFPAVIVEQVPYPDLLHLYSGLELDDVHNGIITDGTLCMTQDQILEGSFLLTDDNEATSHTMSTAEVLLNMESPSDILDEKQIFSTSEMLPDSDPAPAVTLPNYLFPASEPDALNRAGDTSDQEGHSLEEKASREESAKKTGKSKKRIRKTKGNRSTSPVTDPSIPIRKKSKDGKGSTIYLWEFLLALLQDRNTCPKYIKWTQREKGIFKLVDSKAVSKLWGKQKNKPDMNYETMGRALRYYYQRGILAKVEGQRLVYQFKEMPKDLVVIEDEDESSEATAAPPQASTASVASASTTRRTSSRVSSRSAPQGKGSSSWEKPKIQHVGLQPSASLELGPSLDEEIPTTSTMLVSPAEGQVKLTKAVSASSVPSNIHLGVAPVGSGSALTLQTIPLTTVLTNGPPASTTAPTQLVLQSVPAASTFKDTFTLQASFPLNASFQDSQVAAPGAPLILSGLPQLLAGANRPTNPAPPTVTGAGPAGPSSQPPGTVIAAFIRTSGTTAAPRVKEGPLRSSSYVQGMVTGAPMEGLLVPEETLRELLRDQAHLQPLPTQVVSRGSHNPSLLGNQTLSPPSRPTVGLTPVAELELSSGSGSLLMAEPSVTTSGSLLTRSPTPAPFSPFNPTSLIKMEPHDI
# ETV1, sequence (P50549 whole entry): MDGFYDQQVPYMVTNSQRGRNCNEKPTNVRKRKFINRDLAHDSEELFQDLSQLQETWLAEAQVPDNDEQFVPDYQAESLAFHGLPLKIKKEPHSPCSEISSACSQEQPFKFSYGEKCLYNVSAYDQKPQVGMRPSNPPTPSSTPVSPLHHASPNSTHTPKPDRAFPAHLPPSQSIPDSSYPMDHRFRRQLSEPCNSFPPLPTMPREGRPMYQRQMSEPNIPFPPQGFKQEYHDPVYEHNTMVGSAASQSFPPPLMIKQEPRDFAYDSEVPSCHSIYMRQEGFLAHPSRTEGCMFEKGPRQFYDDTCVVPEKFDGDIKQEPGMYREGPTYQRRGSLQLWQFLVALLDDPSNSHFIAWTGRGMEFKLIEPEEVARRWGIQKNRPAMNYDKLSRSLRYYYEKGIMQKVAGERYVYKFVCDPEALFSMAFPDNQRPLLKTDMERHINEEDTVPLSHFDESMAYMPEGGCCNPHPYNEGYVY
# SPIB, sequence (Q01892 whole entry): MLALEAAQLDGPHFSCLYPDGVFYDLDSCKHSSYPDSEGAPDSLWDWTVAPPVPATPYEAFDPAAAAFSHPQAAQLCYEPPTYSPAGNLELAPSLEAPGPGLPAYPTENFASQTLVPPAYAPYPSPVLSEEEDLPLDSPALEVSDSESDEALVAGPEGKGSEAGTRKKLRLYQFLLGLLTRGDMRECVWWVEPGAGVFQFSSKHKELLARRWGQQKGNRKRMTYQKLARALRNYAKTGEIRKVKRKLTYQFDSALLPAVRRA
Sequence,binding signal [1],binding signal [2],binding signal [3],binding signal [4],binding signal [5],binding signal [6],binding signal [7],binding signal [8],binding signal [9],binding signal [10],binding signal [11],binding signal [12],binding signal [13],binding signal [14],binding signal [15],binding signal [16],binding signal [17],binding signal [18]
AGCTGC,"1.16 fold enrichment (6-mer frequency, TF over GST control)","1.16 fold enrichment (6-mer frequency, TF over GST control)","1.17 fold enrichment (6-mer frequency, TF over GST control)","1.1 fold enrichment (6-mer frequency, TF over GST control)","1.18 fold enrichment (6-mer frequency, TF over GST control)","1.18 fold enrichment (6-mer frequency, TF over GST control)","1.11 fold enrichment (6-mer frequency, TF over GST control)","1.24 fold enrichment (6-mer frequency, TF over GST control)","1.01 fold enrichment (6-mer frequency, TF over GST control)","1.15 fold enrichment (6-mer frequency, TF over GST control)","1.06 fold enrichment (6-mer frequency, TF over GST control)","1.04 fold enrichment (6-mer frequency, TF over GST control)","1.16 fold enrichment (6-mer frequency, TF over GST control)","1.11 fold enrichment (6-mer frequency, TF over GST control)","1.22 fold enrichment (6-mer frequency, TF over GST control)","1.08 fold enrichment (6-mer frequency, TF over GST control)","1.13 fold enrichment (6-mer frequency, TF over GST control)","1.18 fold enrichment (6-mer frequency, TF over GST control)"
ATAGCA,"1.17 fold enrichment (6-mer frequency, TF over GST control)","1.14 fold enrichment (6-mer frequency, TF over GST control)","1.19 fold enrichment (6-mer frequency, TF over GST control)","1.19 fold enrichment (6-mer frequency, TF over GST control)","1.14 fold enrichment (6-mer frequency, TF over GST control)","1.13 fold enrichment (6-mer frequency, TF over GST control)","1.11 fold enrichment (6-mer frequency, TF over GST control)","1.18 fold enrichment (6-mer frequency, TF over GST control)","1.15 fold enrichment (6-mer frequency, TF over GST control)","1.13 fold enrichment (6-mer frequency, TF over GST control)","1.17 fold enrichment (6-mer frequency, TF over GST control)","1.02 fold enrichment (6-mer frequency, TF over GST control)","1.16 fold enrichment (6-mer frequency, TF over GST control)","1.15 fold enrichment (6-mer frequency, TF over GST control)","1.13 fold enrichment (6-mer frequency, TF over GST control)","1.25 fold enrichment (6-mer frequency, TF over GST control)","1.07 fold enrichment (6-mer frequency, TF over GST control)","1.1 fold enrichment (6-mer frequency, TF over GST control)"

# Reference: publication PMC7862700, “An all-to-all approach to the identification of sequence-specific readers for epigenetic DNA modifications on cytosine”
